# Shown is part of a subset that was picked to be rich in the strongest signals.
# Experiments:
# Experiment in all cases: glycan array binding signal (z-score within array); higher = stronger binding
# Details in all cases: glycan notation: IUPAC condensed, linker removed
# [1] = target: Fuc(a1-2)Gal(b1-3)GalNAc(b1-3)Gal
# Method in brief: (§1)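 The binding signal is a Z-score computed within each array and averaged over linkers. Arrays of the same protein sequence at different concentrations or buffers were also averaged together. Data originate from 3228 arrays in the Consortium for Functional Glycomics database, kept only where the protein sequence was available.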
# [2] = target: Fuc(a1-2)Gal(b1-3)GlcNAc(b1-3)GalNAc
# Method in brief: as §1
# Fuc(a1-2)Gal(b1-4)Glc = target: Fuc(a1-2)Gal(b1-4)Glc
# Method in brief: as §1
# [3] = target: Fuc(a1-2)Gal(b1-4)GlcNAc6S
# Method in brief: as §1
# [4] = target: Fuc(a1-2)Gal(b1-4)[Fuc(a1-3)]GlcNAc(b1-2)[Fuc(a1-2)Gal(b1-4)[Fuc(a1-3)]GlcNAc(b1-4)]Man(a1-3)[Fuc(a1-2)Gal(b1-4)[Fuc(a1-3)]GlcNAc(b1-2)Man(a1-6)]Man(b1-4)GlcNAc(b1-4)GlcNAc
# Method in brief: as §1
# [5] = target: Fuc(a1-2)Gal(b1-4)[Fuc(a1-3)]GlcNAc(b1-3)Gal(b1-4)[Fuc(a1-3)]GlcNAc(b1-3)Gal(b1-4)[Fuc(a1-3)]GlcNAc
# Method in brief: as §1
# [6] = target: Fuc(a1-2)[Gal(a1-3)]Gal(b1-4)GlcNAc(b1-2)Man(a1-3)[Fuc(a1-2)[Gal(a1-3)]Gal(b1-4)GlcNAc(b1-2)Man(a1-6)]Man(b1-4)GlcNAc(b1-4)GlcNAc
# Method in brief: as §1
# [7] = target: Fuc(a1-2)[Gal(a1-4)]Gal(b1-4)GlcNAc
# Method in brief: as §1
# [8] = target: Fuc(a1-2)[GalNAc(a1-3)]Gal(b1-4)GlcNAc(b1-3)GalNAc
# Method in brief: as §1
# [9] = target: Fuc(a1-3)[Gal(b1-4)]GlcNAc(b1-6)GalNAc
# Method in brief: as §1
# [10] = target: Fuc(a1-3)[Gal3S(b1-4)]Glc
# Method in brief: as §1
# [11] = target: Fuc(a1-3)[GalNAc(b1-4)]GlcNAc
# Method in brief: as §1
# Gal(a1-3)Gal(b1-3)GlcNAc = target: Gal(a1-3)Gal(b1-3)GlcNAc
# Method in brief: as §1
# [12] = target: Gal(a1-4)Gal(b1-4)GlcNAc(b1-2)Man(a1-3)[Gal(a1-4)Gal(b1-4)GlcNAc(b1-2)Man(a1-6)]Man(b1-4)GlcNAc(b1-4)GlcNAc
# Method in brief: as §1
# Gal(b1-3)GalNAc = target: Gal(b1-3)GalNAc
# Method in brief: as §1
# [13] = target: Gal(b1-3)GalNAc(b1-4)Gal(b1-4)Glc
# Method in brief: as §1
# [14] = target: Gal(b1-3)GlcNAc(a1-6)Gal(b1-4)GlcNAc
# Method in brief: as §1
# [15] = target: Gal(b1-3)GlcNAc(b1-3)Gal(b1-4)GlcNAc(b1-2)Man(a1-3)[Gal(b1-3)GlcNAc(b1-3)Gal(b1-4)GlcNAc(b1-2)Man(a1-6)]Man(b1-4)GlcNAc(b1-4)GlcNAc
# Method in brief: as §1
# [16] = target: Gal(b1-3)[Fuc(a1-4)]GlcNAc(b1-3)Gal(b1-4)[Fuc(a1-3)]GlcNAc
# Method in brief: as §1
# Gal(b1-4)Gal = target: Gal(b1-4)Gal
# Method in brief: as §1
# [17] = target: Gal(b1-4)GlcNAc(b1-2)Man(a1-6)[GlcNAc(b1-2)Man(a1-3)]Man(b1-4)GlcNAc(b1-4)GlcNAc
# Method in brief: as §1
# [18] = target: Gal(b1-4)GlcNAc(b1-3)Gal(b1-4)GlcNAc(b1-3)Gal(b1-4)GlcNAc(b1-3)Gal(b1-4)GlcNAc(b1-3)Gal(b1-4)GlcNAc(b1-2)Man(a1-3)[Gal(b1-4)GlcNAc(b1-3)Gal(b1-4)GlcNAc(b1-3)Gal(b1-4)GlcNAc(b1-3)Gal(b1-4)GlcNAc(b1-3)Gal(b1-4)GlcNAc(b1-2)Man(a1-6)]Man(b1-4)GlcNAc(b1-4)GlcNAc
# Method in brief: as §1
# [19] = target: Gal(b1-4)GlcNAc(b1-3)Gal(b1-4)GlcNAc(b1-3)Gal(b1-4)GlcNAc(b1-3)Gal(b1-4)GlcNAc(b1-3)Gal(b1-4)GlcNAc(b1-2)[Gal(b1-4)GlcNAc(b1-3)Gal(b1-4)GlcNAc(b1-3)Gal(b1-4)GlcNAc(b1-3)Gal(b1-4)GlcNAc(b1-3)Gal(b1-4)GlcNAc(b1-6)]Man(a1-6)[Gal(b1-4)GlcNAc(b1-3)Gal(b1-4)GlcNAc(b1-3)Gal(b1-4)GlcNAc(b1-3)Gal(b1-4)GlcNAc(b1-3)Gal(b1-4)GlcNAc(b1-2)Man(a1-3)]Man(b1-4)GlcNAc(b1-4)[Fuc(a1-6)]GlcNAc
# Method in brief: as §1
# [20] = target: Gal3S(b1-4)[Fuc(a1-3)]Glc6S
# Method in brief: as §1
# Gal6S(b1-4)GlcNAc6S = target: Gal6S(b1-4)GlcNAc6S
# Method in brief: as §1
# [21] = target: GalNAc(b1-4)GlcNAc(b1-2)Man
# Method in brief: as §1
# GalNAc(b1-4)GlcNAc6S = target: GalNAc(b1-4)GlcNAc6S
# Method in brief: as §1
# [22] = target: GalNAc3S(b1-4)[Fuc(a1-3)]GlcNAc
# Method in brief: as §1
# GlcA(b1-3)Gal = target: GlcA(b1-3)Gal
# Method in brief: as §1
# [23] = target: GlcNAc(a1-6)Gal(b1-4)GlcNAc
# Method in brief: as §1
binder,measurement,setting,value
FimA (Actinomyces oris) (protein) MHHHHHHSSGVDLGTENLYFQSNAETPNYGNIKTDATGSLVIHKHLTGGGKDIGTPTGTAQNADDKGPAVEGVVFTAYPITDINLKDPAGWDTISNLSRTGVPDSACANPAAPTLGAHQFGTPKVSPATTKEGLATITEMPVQAYLVCETTTPGDIVQKAKPFVVTIPHPNTAAGADGQWIYDVNVYPKNEAIDVDKTIQAQKLNGYGVGSLIKFPVESTAPTLDAKSFYKYFQLKDTLDERLSEVTATDVSLEGTPLQPTDYKVETKQQTVTVTFTAEGLKKIKAAPGKKVSAVFQGKVTKAGNGAITNRAQVISDTLYAEQPPTPETPPTDPENPPTSDEVISRWGDLSIKKVDTHQQGQTKAGLQGAQFQLYKAKNAYANTCSNEKEGAPIAINGQTTLTTDAQGAIDIKGLFISDSIDGADRDNQVNAMERCYVLVETKAPAGYVLPAGNGAATPVKVKAGEETTDNVTVENTKQSVPGLPLTG,glycan array binding signal (z-score),[1],11.8
same,glycan array binding signal (z-score),[2],-0.927
same,glycan array binding signal (z-score),Fuc(a1-2)Gal(b1-4)Glc,-0.719
same,glycan array binding signal (z-score),[3],-0.627
same,glycan array binding signal (z-score),[4],-0.358
same,glycan array binding signal (z-score),[5],-0.317
same,glycan array binding signal (z-score),[6],5.11
same,glycan array binding signal (z-score),[7],5.14
same,glycan array binding signal (z-score),[8],-0.408
same,glycan array binding signal (z-score),[9],-0.64
same,glycan array binding signal (z-score),[10],-0.294
same,glycan array binding signal (z-score),[11],3.5
same,glycan array binding signal (z-score),Gal(a1-3)Gal(b1-3)GlcNAc,-0.412
same,glycan array binding signal (z-score),[12],-0.497
same,glycan array binding signal (z-score),Gal(b1-3)GalNAc,0.278
same,glycan array binding signal (z-score),[13],3.27
same,glycan array binding signal (z-score),[14],-0.165
same,glycan array binding signal (z-score),[15],-0.744
same,glycan array binding signal (z-score),[16],0.459
same,glycan array binding signal (z-score),Gal(b1-4)Gal,0.292
same,glycan array binding signal (z-score),[17],-0.044
same,glycan array binding signal (z-score),[18],3.42
same,glycan array binding signal (z-score),[19],5.1
same,glycan array binding signal (z-score),[20],3.23
same,glycan array binding signal (z-score),Gal6S(b1-4)GlcNAc6S,4.75
same,glycan array binding signal (z-score),[21],-0.783
same,glycan array binding signal (z-score),GalNAc(b1-4)GlcNAc6S,4.1
same,glycan array binding signal (z-score),[22],-0.099
same,glycan array binding signal (z-score),GlcA(b1-3)Gal,0.311
same,glycan array binding signal (z-score),[23],-1.18

# From the supplement of paper PMC8728848
